A selection: hits, their analogues and other compounds. The true share with any hit is near 1.2%.
TLR9-MyD88 block: TLR9-MyD88 interaction inhibition; Q9NR96+Q99836; CHO BLA complementation TLR9-MyD88, CCF4 FRET ratio; inhibition, % at 4.98 µM; 0.21% of 340,000 active; AID 504734;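 active = inhibition above the mean over all tested compounds plus 3 SD, cut at about 21% in these data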;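 note: 0% = DMSO only wells and 100% = clavulanate BLA inhibitor control wells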
ABHD5-PLIN5 inh: inhibitors of human ABHD5-perilipin-5 interaction | Q00G26+Q8WTS1 | Split G. princeps luciferase complementation, luminescence, 4 h | inhibition, % at 4 µM | 0.78% of 360,000 active | AID 602281;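 active = inhibition above the mean inhibition across every tested compound plus 3 SD, cut at about 22% in these data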;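 note: 0% = DMSO only wells and the 100% control is not disclosed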
NOD2 RIPK2 PPI: NOD2-RIPK2 protein interaction inhibition; O43353; CHO BLA complementation NOD2-RIPK2, CCF4 ratio; AID 624267; 0.38% of 360,000 active; inhibition, % at 4.98 µM; in the data active = inhibition above about 21%;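 note: 0% = vehicle only and 100% = reference blocker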
TLR4 MyD88 comp: TLR4-MyD88 interaction inhibition in cells | AID 861 | 0.18% of 200,000 active | inhibition, % at 8.4 µM | HeLa CL3-4 TLR4/MyD88 BLA complementation, FRET ratio; in the data active = inhibition above about 25%;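 note: 0% = vehicle and 100% = reference inhibitor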
TLR9-MyD88 cf: TLR9-MyD88 interaction inhibition, confirmation; shares compounds with TLR9-MyD88 block; CHO TLR9/MyD88 BLA complementation, CCF4 FRET ratio; inhibition, % at 4.98 µM; 51% of 680 active; AID 540250;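 active = mean inhibition across three repeats above about 21% taken from the earlier screen, limit read from the data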;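 note: blue over green emission ratio reports constitutive TLR9 MyD88 association via BLA complementation; 0% = DMSO vehicle wells and 100% = clavulanate BLA inhibitor wells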
BLA counter-1: non-selective beta-lactamase inhibitors in TLR9-MyD88 counter-screen | shares compounds with TLR9-MyD88 block | CHO-BLA cells, CCF4 FRET ratio, BLA reporter | inhibition, % at 4.98 µM | 7% of 680 active | AID 540251;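 active = mean inhibition above a 50% cutoff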;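 note: counterscreen of TLR9-MyD88 hits on CMV-driven BLA in CHO-K1 cells; 0% = DMSO alone and 100% = clavulanate blocking BLA; higher means less blue over green ratio so more BLA blockade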
TLR9 CHO tox: CHO cell toxicity counter-screen for TLR9-MyD88 inhibitors. shares compounds with TLR9-MyD88 block. inhibition, % at 4.98 µM. 39% of 680 active. TLR9-MyD88 CHO cells cytotoxicity, luminescence; in the data active = inhibition above about 11%
ABHD5-PLIN5 conf: confirmation of human ABHD5-PLIN5 interaction inhibitors | shares compounds with ABHD5-PLIN5 inh | 67% of 2,200 active | inhibition, % at 4 µM | biochemical ABHD5-PLIN5 interaction, luminescence; in the data active = inhibition above about 23%;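 note: 0% = DMSO vehicle wells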
HNF4 counter: HNF4 split-luciferase signal hit, counter-screen; shares compounds with ABHD5-PLIN5 inh; HNF4 dimerization, luminescence, biochemical; inhibition, % at 4 µM; 77% of 2,200 active; AID 651674;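 active = mean inhibition across replicate wells exceeding the computed hit threshold, cut at about 13% in these data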;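 note: light from luciferase halves that rejoin when HNF4 fusion proteins dimerize; 0% = DMSO only wells and the 100% control is not given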
NOD2-RIPK2 conf: NOD2-RIPK2 interaction inhibition confirmed; shares compounds with NOD2 RIPK2 PPI; CHO cells, NOD2-RIPK2 BLA complementation, CCF4 FRET; inhibition, % at 4.98 µM; 70% of 1,200 active; AID 624370;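 active = mean inhibition across replicates above a set limit taken from the earlier primary screen, cut at about 21% in these data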;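 note: 0% = DMSO-only wells and the high end = clavulanate BLA-blocked wells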
BLA counter-2: NOD2-RIPK2 counterscreen BLA reporter activity | shares compounds with NOD2 RIPK2 PPI | CHO BLA reporter, CCF4 FRET ratio | inhibition, % at 4.98 µM | 57% of 1,200 active | AID 624371;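 active = mean inhibition above the low-control mean inhibition plus three low-control SD, cut at about 11% in these data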;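 note: 0% = DMSO only wells and 100% = clavulanate high control wells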
* hit, by the source's call; x = no result given.

SMILES	TLR9-MyD88 block	ABHD5-PLIN5 inh	NOD2 RIPK2 PPI	TLR4 MyD88 comp	TLR9-MyD88 cf	BLA counter-1	TLR9 CHO tox	NOD2-RIPK2 conf	BLA counter-2	others
CCN1/C(=C/c2ccc3cc(C)ccc3[n+]2CC)Sc2cc(C)c(C)cc21	6	12	-7	3	x	x	x	x	x
CCc1ccccc1NC(=O)C1CCCN(S(=O)(=O)c2ccc3c(c2)CC(C)N3C(C)=O)C1 (stereo not drawn)	-9	-1	-9	x	x	x	x	x	x
Cc1ccc(-n2sc3cc(F)ccc3c2=O)c(C)c1	30*	66*	38*	x	19	-1	85*	26*	15*	ABHD5-PLIN5 conf=63*;HNF4 counter=116*
Cn1c(SCc2ccc([N+](=O)[O-])cc2)nnc1-c1cccnc1	-12	-4	6	-12	x	x	x	x	x
CC(NC(=O)CN(Cc1ccccc1)S(=O)(=O)c1ccccc1)c1cccnc1 (stereo not drawn)	1	12	10	x	x	x	x	x	x
Cc1ccccc1CS(=O)(=O)c1ncc(Cl)c(C(=O)Nc2ccc(F)cc2)n1	34*	77*	94*	x	34*	20	90*	83*	33*	ABHD5-PLIN5 conf=89*;HNF4 counter=90*
O=C(Nc1cccc2c1C(=O)NC2=O)c1ccc(S(=O)(=O)N2CCCC2)cc1	38*	-6	22*	22	9	13	4	34*	43*
Oc1ccc(/C=N/N2CCN(C3c4ccccc4-c4ccccc43)CC2)cc1	-3	-5	-6	x	x	x	x	x	x
C[C@@H]1CN(C(=O)c2ccc(OC3CCN(S(=O)(=O)N(C)C)CC3)cc2)C[C@H](C)O1	-10	-4	-8	x	x	x	x	x	x
O=C1CCN(Cc2ccc(O)cc2)CCN1CCO	-9	1	2	x	x	x	x	x	x
O=C(O)c1cccc(-n2nc(-c3ccc(Cl)c([N+](=O)[O-])c3)c3ccccc3c2=O)c1	-1	-11	-8	x	x	x	x	x	x
COc1cc(C(=O)Nn2cnnc2)ccc1OC(F)F	11	-4	-8	x	x	x	x	x	x
O=[N+]([O-])c1ccc(C2=NN(c3ccccc3)C(c3ccco3)C2)cc1 (stereo not drawn)	59*	9	41*	x	40*	41	5	73*	69*
CCOC(=O)c1nc(S(C)(=O)=O)ncc1Cl	34*	55*	22*	14	37*	27	43*	56*	25*	ABHD5-PLIN5 conf=56*;HNF4 counter=90*
O=C(C[C@H]1C[C@H](C(=O)N2CCCCC2)[C@@]2(CCc3ccccc3)c3[nH]c4cc(-c5ccco5)ccc4c3CCN2C1=O)NCCN1CCOCC1	-2	15	6	x	x	x	x	x	x
COc1cccc(OCC(O)CN2CCC(CN3C(=O)c4cccc5cccc(c45)C3=O)CC2)c1 (stereo not drawn)	-5	-4	-1	6	x	x	x	x	x
COc1ccc(C(=O)c2sc3nc(C)cc(-c4cccs4)c3c2N)cc1OC	41*	2	61*	12	25*	25	8	50*	60*
Cc1n[nH]c(C)c1N1C(=O)c2cccc3c(N4CCCCCC4)ccc(c23)C1=O	27*	-2	38*	17	16	18	6	32*	42*
O=[N+]([O-])c1c(Nc2cccc(O)c2)cc(Cl)c2nonc12	46*	52*	98*	x	61*	3	98*	108*	29*	ABHD5-PLIN5 conf=71*;HNF4 counter=95*
COc1cccc(CNC(=O)CCS(=O)(=O)c2ccccc2Cl)c1	0	4	-1	x	x	x	x	x	x
Cc1cccc(C)c1-n1nnnc1C(c1cc2ccccc2o1)N1CCN(C/C=C/c2ccccc2)CC1 (stereo not drawn)	x	8	-2	x	x	x	x	x	x
CCCCCCSc1ccc(-c2nc3cnccn3c2NCCCC)cc1	23*	-2	24*	x	48*	50*	-7	68*	77*
Cc1ccc(C2=CC(c3ccccc3)n3ncnc3N2)cc1 (stereo not drawn)	41*	-4	52*	x	9	6	-2	19	21*
BrC(=C\c1ccccc1)/C=N/n1cnnc1	10	38*	15	5	x	x	x	x	x	ABHD5-PLIN5 conf=42*;HNF4 counter=45*
Cc1nnc(Sc2cc(NCCO)c([N+](=O)[O-])c3nonc23)s1	21*	50*	10	2	23*	3	98*	x	x	ABHD5-PLIN5 conf=52*;HNF4 counter=114*
SMILES	TLR9-MyD88 block	ABHD5-PLIN5 inh	NOD2 RIPK2 PPI	TLR4 MyD88 comp	TLR9-MyD88 cf	BLA counter-1	TLR9 CHO tox	NOD2-RIPK2 conf	BLA counter-2	others
CCC(=O)Nc1ccc(C(=O)Cn2ncc(Cl)c(Cl)c2=O)cc1	21*	-1	22*	x	16	2	37*	34*	9
O=S(=O)(/C=C/C=C/S(=O)(=O)c1ccccc1)c1ccccc1	26*	90*	87*	x	27*	21	98*	77*	38*	ABHD5-PLIN5 conf=91*;HNF4 counter=111*
Oc1ccc2nnc3c(Br)cnn3c2c1	32*	-4	44*	x	27*	31	6	60*	58*
Cc1ccccc1NC(=O)c1nc(S(C)(=O)=O)ncc1Cl	38*	38*	30*	x	37*	13	87*	60*	29*	ABHD5-PLIN5 conf=59*;HNF4 counter=85*
CC(=O)c1cccc(NC(=O)Cc2cccs2)c1	7	-3	-4	-1	x	x	x	x	x
N#CC(C#N)=C1C=CC=CN1/C(=C\c1ccco1)C(=O)c1ccc(Br)cc1	42*	92*	91*	7	46*	5	98*	93*	18*
CC(C)CC1NC(=O)N(CC(=O)N(C)C2CCCCC2)C1=O (stereo not drawn)	-18	1	-3	x	x	x	x	x	x
CCCCN(C(=O)C(C)Oc1ccc(Br)cc1)c1c(N)n(Cc2ccccc2)c(=O)[nH]c1=O (stereo not drawn)	-8	2	2	x	x	x	x	x	x
CCN1C(=O)S/C(=C/c2ccsc2)C1=O	-1	3	-5	-3	x	x	x	x	x
Cc1ccc(/C=C/C(=O)O)cc1S(=O)(=O)N1CCCCC1	5	2	-1	x	x	x	x	x	x
O=C1CC(c2ccccc2)CC(=O)C1Sc1ccc(Cl)cc1 (stereo not drawn)	-1	-1	-6	-2	x	x	x	x	x

Source: PubChem (The Scripps Research Institute Molecular Screening Center)
